Here are results for six sequences from PMC7862700, “An all-to-all approach to the identification of sequence-specific readers for epigenetic DNA modifications on cytosine”.

Holding throughout (test): DAPPL (digital affinity profiling via proximity ligation, sequencing); 10 mM Tris-HCl pH 7.5, 50 mM NaCl, 1 mM DTT, 4% glycerol, room temperature, 30 min; GST-TFs on glutathione beads, 16-mer random dsDNA library, 0.1% formaldehyde crosslink after washing; high values mean tight binding
Experiment [1] has as its target HSF1 (Homo sapiens, UniProt Q00613 1-529). The conditions noted are these: protein: recombinant; tags: N-terminal GST; chain copies: 3; dsDNA, one strand shown. In outline: (§1)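 Human transcription factors carrying a GST fusion were produced in yeast, bound to glutathione beads, tagged with DNA barcodes and pooled together with a tag-only sample. Each pool was held with 200 nmole of a random double-stranded 16-mer DNA library in Tris/NaCl/DTT/glycerol buffer for 30 min at room temperature, then washed, crosslinked in 0.1% formaldehyde, proximity-ligated with BsaI/T4 ligase (1 h, 37 °C), PCR-amplified and sequenced on an Illumina NextSeq500. Binding signal is the read frequency of each hexamer for a given factor divided by its frequency in the tag-only sample.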

The target in experiment [2] is T1, SPIC (Homo sapiens, UniProt Q8N5J4 1-248).
T1 sequence: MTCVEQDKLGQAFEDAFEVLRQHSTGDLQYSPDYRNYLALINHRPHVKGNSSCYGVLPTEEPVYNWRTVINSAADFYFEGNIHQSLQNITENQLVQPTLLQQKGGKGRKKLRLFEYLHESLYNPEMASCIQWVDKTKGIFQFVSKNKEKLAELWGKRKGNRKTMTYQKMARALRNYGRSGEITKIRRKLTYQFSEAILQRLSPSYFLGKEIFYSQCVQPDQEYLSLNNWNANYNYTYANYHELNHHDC
The settings on record: protein: recombinant; tags: N-terminal GST; dsDNA, one strand shown. Summed up:
as §1

Experiment [3] has as its target T2, ELK4 (Homo sapiens, UniProt P28324-2 1-405).
T2 sequence: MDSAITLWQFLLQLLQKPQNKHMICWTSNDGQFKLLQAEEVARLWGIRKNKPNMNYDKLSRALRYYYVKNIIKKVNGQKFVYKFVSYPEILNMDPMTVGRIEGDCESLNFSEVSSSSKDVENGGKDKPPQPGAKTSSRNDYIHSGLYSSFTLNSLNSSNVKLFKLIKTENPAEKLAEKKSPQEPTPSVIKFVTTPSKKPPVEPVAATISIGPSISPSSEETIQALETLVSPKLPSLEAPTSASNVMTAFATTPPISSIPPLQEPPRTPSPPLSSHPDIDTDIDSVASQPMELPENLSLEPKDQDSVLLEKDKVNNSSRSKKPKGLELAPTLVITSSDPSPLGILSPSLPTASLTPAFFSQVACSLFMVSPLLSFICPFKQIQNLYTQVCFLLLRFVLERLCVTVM
The conditions noted are these: protein: recombinant; tags: N-terminal GST; dsDNA, one strand shown. In outline: as §1

For experiment [4], the target named is T3, ETV2 (Homo sapiens, UniProt O00321 1-342).
T3 sequence: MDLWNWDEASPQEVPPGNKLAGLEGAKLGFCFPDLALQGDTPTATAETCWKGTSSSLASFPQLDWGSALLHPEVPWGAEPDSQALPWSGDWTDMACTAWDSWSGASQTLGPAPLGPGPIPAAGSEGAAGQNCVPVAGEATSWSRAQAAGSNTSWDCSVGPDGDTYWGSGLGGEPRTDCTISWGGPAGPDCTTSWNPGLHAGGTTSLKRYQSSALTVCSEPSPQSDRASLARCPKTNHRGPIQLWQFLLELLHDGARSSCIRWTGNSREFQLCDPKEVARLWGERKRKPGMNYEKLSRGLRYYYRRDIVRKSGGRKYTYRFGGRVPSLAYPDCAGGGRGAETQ
The settings on record: protein: recombinant; tags: N-terminal GST; dsDNA, one strand shown. In outline:
as §1

Experiment [5] deals with SPI1 (Homo sapiens, UniProt P17947 1-270). The settings on record: protein: recombinant; tags: N-terminal GST; dsDNA, one strand shown. In outline:
as §1

For experiment [6], the target named is T4, ETV3 (Homo sapiens, UniProt P41162-2 1-143).
T4 sequence: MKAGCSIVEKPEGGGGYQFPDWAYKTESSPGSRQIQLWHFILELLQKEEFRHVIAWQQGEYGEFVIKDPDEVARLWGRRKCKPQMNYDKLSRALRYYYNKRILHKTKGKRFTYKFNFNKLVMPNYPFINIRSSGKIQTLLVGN
The settings on record: protein: recombinant; tags: N-terminal GST; dsDNA, one strand shown. In outline:
as §1

Experiment [7] has as its target T5, ELK3 (Homo sapiens, UniProt P41970 1-407).
T5 sequence: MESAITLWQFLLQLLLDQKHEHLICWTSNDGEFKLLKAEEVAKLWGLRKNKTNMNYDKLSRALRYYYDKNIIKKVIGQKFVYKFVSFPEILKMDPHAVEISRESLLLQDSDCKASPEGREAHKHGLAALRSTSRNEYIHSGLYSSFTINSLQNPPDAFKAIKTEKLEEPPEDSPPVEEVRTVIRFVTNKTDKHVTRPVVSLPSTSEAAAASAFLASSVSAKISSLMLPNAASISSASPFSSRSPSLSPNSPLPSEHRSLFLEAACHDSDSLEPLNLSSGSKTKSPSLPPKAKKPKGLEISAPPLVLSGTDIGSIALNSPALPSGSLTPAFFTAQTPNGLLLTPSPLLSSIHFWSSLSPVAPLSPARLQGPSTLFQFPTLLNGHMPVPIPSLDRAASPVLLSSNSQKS
The conditions noted are these: protein: recombinant; tags: N-terminal GST; dsDNA, one strand shown. Summed up: as §1

Experiment [8] concerns the target CRX (Homo sapiens, UniProt O43186 1-299). The conditions noted are these: protein: recombinant; tags: N-terminal GST; dsDNA, one strand shown. Summed up: as §1
Experiment [9] concerns the target T6, ELF5 (Homo sapiens, UniProt Q9UKW6-2 1-255).
T6 sequence: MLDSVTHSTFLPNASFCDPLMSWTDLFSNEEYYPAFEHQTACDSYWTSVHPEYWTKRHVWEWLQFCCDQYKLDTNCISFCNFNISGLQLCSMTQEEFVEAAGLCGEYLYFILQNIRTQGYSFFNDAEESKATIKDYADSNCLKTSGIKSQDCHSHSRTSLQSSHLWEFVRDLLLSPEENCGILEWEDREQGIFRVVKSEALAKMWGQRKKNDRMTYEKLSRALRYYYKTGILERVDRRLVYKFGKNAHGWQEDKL
The settings on record: protein: recombinant; tags: N-terminal GST; dsDNA, one strand shown. Summed up:
as §1

Chain of HSF1 (Q00613 whole entry, the tested form may be a part): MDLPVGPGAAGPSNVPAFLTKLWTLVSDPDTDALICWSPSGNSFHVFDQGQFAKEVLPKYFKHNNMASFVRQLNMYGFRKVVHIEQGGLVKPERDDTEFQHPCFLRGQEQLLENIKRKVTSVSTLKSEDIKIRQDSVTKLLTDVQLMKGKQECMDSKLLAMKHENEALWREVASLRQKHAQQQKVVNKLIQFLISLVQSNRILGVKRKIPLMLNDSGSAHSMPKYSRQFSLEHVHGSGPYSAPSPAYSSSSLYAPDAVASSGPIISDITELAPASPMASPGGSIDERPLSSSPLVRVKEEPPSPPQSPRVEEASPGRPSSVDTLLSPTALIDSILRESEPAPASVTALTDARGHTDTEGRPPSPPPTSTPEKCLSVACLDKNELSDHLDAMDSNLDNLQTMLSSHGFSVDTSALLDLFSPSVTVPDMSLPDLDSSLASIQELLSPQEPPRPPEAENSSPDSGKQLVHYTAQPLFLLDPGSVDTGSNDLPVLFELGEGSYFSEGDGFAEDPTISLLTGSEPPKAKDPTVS
Chain of CRX (O43186 whole entry): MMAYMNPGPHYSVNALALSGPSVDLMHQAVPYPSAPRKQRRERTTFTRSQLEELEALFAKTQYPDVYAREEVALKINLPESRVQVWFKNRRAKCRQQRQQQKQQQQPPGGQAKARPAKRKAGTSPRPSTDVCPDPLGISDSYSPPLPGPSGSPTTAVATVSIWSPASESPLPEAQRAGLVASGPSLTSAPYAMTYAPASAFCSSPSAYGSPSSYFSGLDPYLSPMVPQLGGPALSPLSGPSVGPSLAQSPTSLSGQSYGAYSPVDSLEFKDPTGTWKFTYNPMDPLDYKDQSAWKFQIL

On to CGAAGA, for which the binding signal in experiment [1] was 1.19 fold enrichment (6-mer frequency, TF over GST control).
Take GCTGGA: the binding signal in experiment [1] was 1.19 fold enrichment (6-mer frequency, TF over GST control).
On to GATGGA, for which the binding signal in [1] was 1.1 fold enrichment (6-mer frequency, TF over GST control); in [2] it was 1.22 fold enrichment (6-mer frequency, TF over GST control); in experiment [3], 1.04 fold enrichment (6-mer frequency, TF over GST control); in experiment [4], 1.02 fold enrichment (6-mer frequency, TF over GST control).
GCAGAA: the binding signal is 1.15 fold enrichment (6-mer frequency, TF over GST control) in experiment [1] and 1.03 fold enrichment (6-mer frequency, TF over GST control) in experiment [2].
On to GTGGAA, for which the binding signal in experiment [5] was 1.15 fold enrichment (6-mer frequency, TF over GST control); in experiment [1], 1.23 fold enrichment (6-mer frequency, TF over GST control); in experiment [2], 1.02 fold enrichment (6-mer frequency, TF over GST control); in experiment [3], 1.06 fold enrichment (6-mer frequency, TF over GST control); in experiment [6], 1.02 fold enrichment (6-mer frequency, TF over GST control).
Take AGATAT: the binding signal in experiment [7] was 1 fold enrichment (6-mer frequency, TF over GST control); in experiment [1], 1.1 fold enrichment (6-mer frequency, TF over GST control); in experiment [3] it was 1.04 fold enrichment (6-mer frequency, TF over GST control); in [8] it was 1.06 fold enrichment (6-mer frequency, TF over GST control); in [9] it was 1.06 fold enrichment (6-mer frequency, TF over GST control).
